Reference: ChEMBL document CHEMBL3433997, “St. Jude Leishmania screening dataset” (2016)

What follows are compounds tested against Glucose transporter (Leishmania mexicana) (UniProt O61059) (assay: ST_JUDE_LEISH: Cytotoxicity at 2uM final concentration against transgenic Leishmania Mexicana promastigotes LmGT2 that are glucose transport deficient and complemented with the L. Mexicana glucose transporter 2. Activity is measured by DNA content using SYBR green in vitro).
Format: functional
`O=C(NCCCCN1CC=C(c2ccc3c(c2OCC2CC2)CCCC3)CC1)c1ccc(-c2ccc(C(F)(F)F)cc2)cc1` was tested, and the inhibition was 5.23%. For `CCCCCCCCCCN1C(=O)C2C(CCCCNC(C)=O)NC3(C(=O)N(Cc4ccc(C(C)(C)C)cc4)c4ccccc43)C2C1=O` (centres undefined), the inhibition was 3.53%. Work on `CCOc1ccc(N(CC)S(=O)(=O)c2cc(Br)cc3c2N(C(=O)C2CC2)CC3)cc1` yielded an inhibition of 1.74%. Compound `COc1cccc(-n2ncc3c(N/N=C/c4ccc(CN(C)CCN(C)C)cc4)ncnc32)c1` has an inhibition of 7.16%. In the case of `Cc1ccc(Nc2nccc(N(C)c3ccc4c(c3)nc(NC(=O)Cc3ccc(Cl)c(Cl)c3)n4C)n2)cc1S(N)(=O)=O`, the inhibition is reported as 5.64%. With `Cc1ccc2c(=NN=Cc3ccc(N(C)C)cc3)cc(C)[nH]c2c1` the inhibition was -5.38%. In the case of `COc1cc(NC(=O)c2cccs2)c(OC)cc1NC(=O)Nc1cccc(Cl)c1`, the inhibition is reported as 2.28%. `COc1ccc(C2C(C(=O)Nc3cc(C)ccc3OC)c3ccccc3C(=O)N2C)cc1` (centres undefined) was tested, and the inhibition was 1.74%. With `O=C(NCC1CCC(C(=O)NC2CCCc3ccccc32)CC1)c1ccc(O)c(-c2cccc([N+](=O)[O-])c2)c1` (centres undefined) the inhibition was 2.39%. `CN1CCCC(CN2CCN(Cc3cccc(-c4ccc(-c5nc6cc(F)ccc6[nH]5)cc4)c3)CC2)C1` (centres undefined) showed an inhibition of 1.35%. `CC(C)NCc1ccc(-c2ccc(NC(=O)c3cccc(Cl)c3)cc2)cc1` was tested, and the inhibition was -3.53%. In the case of `Cc1[nH]c(C)c(-c2ccc(-c3ccc(OC(F)(F)F)cc3)nc2)c(=O)c1Cl`, the inhibition is reported as 0.22%. Work on `O=C(Cc1ccc(Cl)cc1)NC1CCN(c2ccnc3cc(Cl)ccc23)C1` (centres undefined) yielded an inhibition of 0.26%. In the case of `O=C(C=Cc1cn(-c2ccccc2)nc1-c1cccs1)N1CCN(c2ccncc2)CC1`, the inhibition is reported as -3.76%.
